CYP2C9 act: increases human cytochrome P450 2C9 activity; P11712; recombinant CYP2C9, luciferin-H conversion, luminescence; stronger effect = higher value; factor 1 = untreated enzyme, 0 = blocked; activation factor at 5 µM; hit rate 1.4% among 96,000; AID 1024;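 active means activation factor of 2 or more for CYP2C9 at a 5 µM dose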;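 further: 0 = sulfaphenazole-blocked wells and 1 = vehicle-only wells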
CYP2C19 inh: human CYP2C19 inhibition; inhibition, % at 5 µM; hit rate 21% among 96,000; P33261; AID 778; CYP2C19 Supersomes, luciferin-H EGE luminescence, 30 min;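 active means CYP2C19 inhibition above a set limit at 5 µM in the primary screen, cut at about 50% in these data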;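 further: plate controls were negative control wells for no effect and 2.5 mM tranylcypromine positive control for full effect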
Target sequence (P33261 whole entry, looked up): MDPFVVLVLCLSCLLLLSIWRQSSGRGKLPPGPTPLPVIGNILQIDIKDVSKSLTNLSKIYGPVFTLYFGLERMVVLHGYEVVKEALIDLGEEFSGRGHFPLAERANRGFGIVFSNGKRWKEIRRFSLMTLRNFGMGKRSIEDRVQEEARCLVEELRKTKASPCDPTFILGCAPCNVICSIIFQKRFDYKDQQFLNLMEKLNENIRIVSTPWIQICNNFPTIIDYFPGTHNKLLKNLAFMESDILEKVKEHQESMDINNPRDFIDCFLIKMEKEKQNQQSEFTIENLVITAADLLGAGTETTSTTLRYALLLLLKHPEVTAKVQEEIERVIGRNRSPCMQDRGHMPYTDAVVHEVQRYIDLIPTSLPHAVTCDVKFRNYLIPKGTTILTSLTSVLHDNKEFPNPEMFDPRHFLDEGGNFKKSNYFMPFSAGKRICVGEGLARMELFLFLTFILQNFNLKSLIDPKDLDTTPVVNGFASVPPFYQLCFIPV
sEH inh: inhibitors of human soluble epoxide hydrolase; inhibition, % at 2 µM; recombinant human sEH enzymatic activity assay; hit rate 0.34% among 91,000; in the data active means inhibition above about 80%
sEH act: increases human soluble epoxide hydrolase activity; P34913; purified human sEH enzymatic activity, activator screen; activation, % at 2 µM; hit rate 0.04% among 91,000; AID 717; in the data active means activation above about 37%
CYP2C9 inhib: inhibitors of human CYP2C9; P11712; CYP2C9 Supersomes, luciferin-H conversion, luminescence; inhibition, % at 5 µM; hit rate 20% among 96,000;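 active means blocking of liver enzyme CYP2C9 beyond about 50% at 5 µM, limit read from the data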
CYP2C19 act: activators of human cytochrome P450 2C19. P33261. recombinant CYP2C19, luciferin-H EGE luminescence; stronger effect = higher value; 0 = fully inhibited enzyme, 1 = untreated enzyme. activation factor at 5 µM. 96,000 tested, under 10 active. AID 1025;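 active means activation factor of at least 2 at 5 µM in the primary screen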;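 further: 0 = wells with 2.5 mM tranylcypromine and 1 = vehicle-only wells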
* hit, by the source's call; x = no result shown. Compounds with a hit are over-represented: about 27% of the library has one in this group of screens.

SMILES	CYP2C9 act	CYP2C19 inh	sEH inh	sEH act	CYP2C9 inhib	CYP2C19 act
C=CCn1c(SCc2c(C)noc2C)nc2ccccc2c1=O	0	95.1*	-14.6	14.5	96.8*	0
COc1c(Cl)cc(C(=O)Nc2ccccc2C(=O)O)cc1Cl	0.3	4.9	5.0	-2.2	72.8*	1
Fc1cccc(Cl)c1CSc1nnc(COc2cccc3cccnc23)o1	1.2	95.5*	19.0	-17.8	-23.4	0
CCS(=O)(=O)Nc1c(C)n(C)n(-c2ccccc2)c1=O	0.9	11.5	-9.2	3.1	9.0	0.9
CCOc1ccc(NC(=O)c2nccnc2CO)cc1	0.7	30.1	2.2	-5.0	31.7	0.7
CN1C(=O)C(O)(CC(=O)c2ccccc2O)c2cc(Br)ccc21 (centres undefined)	0.1	96.6*	x	x	92.4*	0
CCOCCOC(=O)C1=C(C)N(C)C(=O)NC1c1ccccc1Cl (centres undefined)	0.9	54.2*	x	x	11.9	0.5
C=CCn1c(CCCNC(=O)CCC)nc2ccccc21	x	x	-3.5	3.8	x	x
O=C(NCc1cccc(C(F)(F)F)c1)C1CCCN(c2ncccn2)C1 (centres undefined)	1	46.3	64.9	-65.4	1.5	0.5
CCOC(=O)c1ccc2[nH]c3c(c2c1)CCCC3C(=O)OCC (centres undefined)	0.2	89.0*	-2.1	5.0	82.0*	0.1
CCOC(=O)c1nn(-c2ccccc2)c(C)c1C(C)=O	0.8	99.9*	-0.8	2.3	16.7	0
COc1cccc(OCC(O)CO)c1 (centres undefined)	0.9	-1.3	4.8	-7.1	12.5	1
CC1(C)Cc2c(C#N)c(SCC(=O)c3ccccc3)nc(N3CCOCC3)c2CS1	0	81.2*	-12.5	12.5	98.4*	0.2
N#CC1(c2nc3ccccc3[nH]2)CC1c1ccc2c(c1)OCO2 (centres undefined)	0.4	91.9*	-3.8	1.6	64.0*	0.1
CCCCCn1c(CN2CCN(c3cccc(Cl)c3)CC2)nc2c1c(=O)[nH]c(=O)n2C	0.4	44.1	-5.6	7.1	58.7*	0.6
Cc1ccc(C(=O)NCCn2cc(SCC(=O)Nc3cc(C)on3)c3ccccc32)cc1	0.1	91.2*	x	x	86.2*	0.1
O=C(COc1cccc2cccnc12)N1CCc2ccccc2C1	3.2*	87.9*	-7.2	6.8	-222.7	0.1
COc1cccc(C2CC(c3ccc(Cl)cc3Cl)n3nc(N)nc3N2)c1 (centres undefined)	0.8	90.3*	x	x	16.6	0.1
CCOC(=O)C(Cc1cc(C(C)=O)ccc1OCC)C(=O)OCC	1.1	28.6	6.8	-5.5	-12.5	0.7
Cc1cc(C(=O)NCCCN2CC(C)CC(C)C2)n(-c2ccccc2)n1 (centres undefined)	1	-7.4	-5.2	2.4	-2.9	1.1
CCOC(=O)CSc1nnc(CNC(=O)c2cccs2)n1-c1cc(C)ccc1C	0.8	-1.4	9.4	-12.3	20.5	1
O=C(Nc1cccc(C(F)(F)F)c1)N1CCC(c2nc(-c3ccc(F)cc3)no2)CC1	0.4	41.3	93.4*	-93.4	56.1*	0.6
CN1C(=O)S/C(=C/c2cccnc2)C1=O	1	-9.1	-6.8	8.7	-0.6	1.1
COc1ccc(CC(=O)NCC2(c3ccc(OC)c(OC)c3)CCOCC2)cc1	1	9.5	6.2	-8.8	1.9	0.9
Cc1cc(C)nc(NS(=O)(=O)c2ccc(N3C(=O)C4CC=C(Cl)CC4C3=O)cc2)n1 (centres undefined)	1	2.7	0.1	-0.6	1.9	1
SMILES	CYP2C9 act	CYP2C19 inh	sEH inh	sEH act	CYP2C9 inhib	CYP2C19 act
CC1=CCC(C(C)(C)NC(=O)c2ccccc2)C/C1=N\O (centres undefined)	x	x	4.5	-3.1	x	x
CCC(=O)c1cc2c(cc1NC(=O)C(C)C)OCCO2	0.8	11.9	x	x	23.9	0.9
COc1cccc(C(CC(=O)Nc2cccc3ccccc23)NC(=O)c2ccccc2)c1 (centres undefined)	0.2	49.8	4.4	-4.0	81.0*	0.5
COC(=O)C1=C(C)NC(=O)/C1=C\c1cc(C)n(-c2cccc(C)c2)c1C	0.2	78.8*	-12.4	12.6	84.0*	0.2
CCOc1ccccc1Oc1coc2cc(OC(=O)c3ccco3)ccc2c1=O	0.5	11.3	-16.3	10.2	45.4	0.9
Cc1cc(C(=O)OCn2nnc3ccccc3c2=O)c(C)n1-c1ccccc1	0.2	77.5*	9.7	-9.6	84.4*	0.2
Fc1ccc(Nc2nc(N3CCOCC3)c3ccccc3n2)cc1	0.3	75.9*	x	x	74.2*	0.2
CCOc1ccccc1-n1c(CN2CCN(C(=O)c3ccco3)CC2)nc2ccccc2c1=O	0.3	56.6*	3.0	2.2	65.3*	0.4
COc1ccc(S(=O)(=O)N2C3CCC2CC(NC(=O)C2CC2)C3)cc1 (centres undefined)	1	17.9	6.2	-6.7	4.5	0.8
Cc1ccc(S(=O)(=O)c2ccc(Cl)cc2)cc1S(=O)(=O)N1CCOCC1	0.3	79.3*	x	x	68.9*	0.2
CSc1nnnn1-c1cccc(O)c1	2.4*	21.9	-2.5	2.6	-142.3	0.8
CCOC(=O)C1CCCN(CC(=O)Nc2c(C(=O)OC)[nH]c3ccccc23)C1 (centres undefined)	0.9	27.0	8.1	-7.9	11.5	0.7
Cc1noc(C)c1C(=O)N1CCCc2ccccc21	1	18.0	-4.6	8.4	4.1	0.8
O=C(CN1C(=O)c2cccc3cccc1c23)N1CCN(Cc2ccc3c(c2)OCO3)CC1	x	x	13.1	-9.9	x	x
COc1ccc(NS(=O)(=O)c2cc(-c3nnnn3C)ccc2OC)cc1	0.8	33.1	1.0	-1.4	19.8	0.7
CC(C)c1ccc(CC(C)C2C3=C(CCCC3=O)OC3=C2C(=O)CCC3)cc1 (centres undefined)	0	98.8*	9.2	-7.4	96.7*	0
O=C(COC(=O)C1COc2ccccc2O1)Nc1ccc2c(c1)CCC2 (centres undefined)	0.8	27.0	x	x	17.5	0.7
Cc1ccc(Nc2nc(-c3c(C)nc4ccccn34)cs2)cc1	1.9	66.7*	-8.2	9.5	-92.3	0.3
O=C(c1ccc2nc(N3CCOCC3)sc2c1)N1CCCC1	0.8	0.8	x	x	16.3	1
Cc1c(CCO)c(=O)n(-c2ccccc2)n1S(=O)(=O)c1c(Cl)cc(Cl)cc1Cl	0.6	57.3*	-4.7	3.5	36.5	0.4
COCC(C)NCc1ccccc1C (centres undefined)	0.2	26.0	2.9	-2.5	80.0*	0.7
COc1cccc(C(=O)NCC(c2cccnc2)N2CCN(c3ccccc3OC)CC2)c1 (centres undefined)	x	x	0.2	-0.4	x	x
Cc1cc(C(=O)OCC(=O)N2CCOCC2)c2ccccc2n1	2*	12.1	-5.5	4.2	-98.3	0.9
CCN(CC)C(=O)COc1cc(C)cc2oc(=O)cc(-c3ccccc3)c12	0.8	28.8	0.0	1.8	22.8	0.7
COC(=O)c1ccc(N/C=C/C(=O)c2ccc(OC)c(OC)c2)cc1	1.8	6.3	-4.8	2.8	-84.5	0.9
O=C(CSCC(=O)NCc1ccco1)NCc1ccco1	1	3.8	2.5	-1.9	1.7	1
CCOC(=O)Nc1ccc(S(=O)(=O)Nc2nc(C)cc(C)n2)cc1	1.2	-3.2	2.9	-1.0	-22.6	1
